{
  "source": "PubChem BioAssay (NCATS)",
  "note": "Records with an inconclusive call do not appear. Values without a mark were called inactive. Activity calls are given as the source filed them. The call rests on the fitted dose curve; in most records, active means well fitted inhibition curve with a large enough effect; inconclusive means small, poorly fitted or top-dose-only effect; inactive means flat fitted curve, though single readings scatter. Potency means the concentration at half of the fitted maximal effect.",
  "data": [
    {"test_system": "PC49", "assay": "qHTS profiling for inhibitors of Plasmodium falciparum proliferation (AID 504749); further: nearly all actives have a fitted effect of over 60% in size;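 on activity, negative = inhibition: 0% = DMSO vehicle and full inhibition = artemisinin control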", "conditions": "P. falciparum in erythrocytes, SYBR Green DNA, 72 h; series mostly up to 28.7 µM; activity, negative = inhibition: at the top concentration", "summary_of_the_method": "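Fluorescence of SYBR Green-bound parasite DNA, read at 485/535 nm, served as the growth measure. Infected erythrocytes were cultured with compound 72 h; artemisinin (0.29 uM) and DMSO wells defined the normalization range.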", "values": [
      {"compound": "Cn1nnc2c(C(N)=O)ncn2c1=O", "activity, negative = inhibition": "-1.48%"},
      {"compound": "N[C@@H](C(=O)N[C@@H]1C(=O)N2C(C(=O)O)=C(Cl)CS[C@H]12)c1ccccc1", "activity, negative = inhibition": "17.2%"},
      {"compound": "O=P(O)(O)C(O)(Cc1cccnc1)P(=O)(O)O", "activity, negative = inhibition": "14.6%"},
      {"compound": "NCCCC(O)(P(=O)(O)O)P(=O)(O)O", "activity, negative = inhibition": "5.53%"},
      {"compound": "CC(C)(C#N)c1cc(Cn2cncn2)cc(C(C)(C)C#N)c1", "activity, negative = inhibition": "27.9%"},
      {"compound": "Cc1ccnc2c1NC(=O)c1cccnc1N2C1CC1", "activity, negative = inhibition": "16.5%"},
      {"compound": "O=C(O)c1cc(=O)[nH]c(=O)[nH]1", "activity, negative = inhibition": "11.1%"},
      {"compound": "Cc1ncc([N+](=O)[O-])n1CCO", "activity, negative = inhibition": "6.07%"},
      {"compound": "CCN(C)C(=O)Oc1cccc([C@H](C)N(C)C)c1", "activity, negative = inhibition": "-1.13%"},
      {"compound": "COc1cc(NCc2ccc3nc(N)nc(N)c3c2C)cc(OC)c1OC", "Potency": "0.501 µM (active)"},
      {"compound": "COc1cc([C@@H]2c3cc4c(cc3[C@H](O)[C@H]3COC(=O)[C@H]23)OCO4)cc(OC)c1OC", "Potency": "8.91 µM (active)"},
      {"compound": "C1CCC(C(CC2CCCCN2)C2CCCCC2)CC1", "note": "(stereo not given)", "Potency": "2.82 µM (active)"},
      {"compound": "COc1ccc2cc3[n+](cc2c1OC)CCc1cc2c(cc1-3)OCO2", "Potency": "2.51 µM (active)"},
      {"compound": "CCn1cc(C(=O)O)c(=O)c2cc(F)c(N3CCNCC3)nc21", "activity, negative = inhibition": "-12.2% [at 12.8 µM]"},
      {"compound": "CCOCC(O)COc1ccc(NC(=O)CC[S+](C)C)cc1", "note": "(stereo not given)", "activity, negative = inhibition": "-1.42%"},
      {"compound": "COC(=O)Nc1nc2ccc(Sc3ccccc3)cc2[nH]1", "activity, negative = inhibition": "8.39% [at 12.8 µM]"},
      {"compound": "CC(C)Cn1cnc2c(N)nc3ccccc3c21", "activity, negative = inhibition": "7.62%"},
      {"compound": "O=S(=O)(O)CCS", "activity, negative = inhibition": "2.44%"},
      {"compound": "CN(C)c1ccc(C(=C2C=CC(=[N+](C)C)C=C2)c2ccc(N(C)C)cc2)cc1", "Potency": "1.78 µM (active)"},
      {"compound": "CN1CCN(c2c(F)cc3c(=O)c(C(=O)O)cn(CCF)c3c2F)CC1", "activity, negative = inhibition": "5.17%"}
    ]}
  ]
}
